Reference: PubChem BioAssay
Activity calls are given as the source filed them. Unless noted, no rule for the calls is given here.

What was measured:
[1] = kinase inhibitors against Plasmodium liver-stage infection, cell-based, known kinase inhibitor set, luminescence, hepatoma host viability (AID 624392); conditions: Plasmodium liver stage in hepatoma cells, luciferase luminescence, concentration not given here; liver cell % of control: measured here: host liver cell viability; parasite % of control: stronger effect = lower value;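 also: infected cells incubated roughly two days before readout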
[2] = modulators of glucocorticoid suppression of NF-kB, cell-based, luciferase, IL-1B stimulus, dexamethasone (AID 624486); conditions: NF-kB luciferase reporter, IL-1B + dexamethasone, luminescence; percent of negative control (+Dex): actives lie on both sides, concentration not given here; z-score: measured here: IL-1B alone, no Dex;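 as to percent of negative control (+Dex): 100% = mean signal of vehicle control wells on the plate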
[3] = molecular target: Cellular tumor antigen p53 (Homo sapiens) (UniProt P04637); assay: kinase inhibitors altering GFP-p53 stability in HPV16-positive cells, imaging, known kinase inhibitor set, EGFP/DsRed ratio (AID 1053116); conditions: stronger effect = higher value; EGFP object count: measured here: GFP-p53 positive objects count;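 also: cells exposed to compounds for 24 h at 37 °C before reading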
[4] = IRF3 reporter activation in THP-1 macrophages, cell-based, PMA-stimulated THP-1, luminescence (AID 1053176); conditions: PMA-differentiated THP-1, IRF3 reporter luminescence; stronger effect = higher value
[5] = kinase inhibitors altering Pseudomonas killing of worms, whole organism (AID 651566);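 also: tested at 14 µM; sign flipped so higher z means a lower ratio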; conditions: C. elegans killed by P. aeruginosa, survival ratio
[6] = activators of macrophage pro-inflammatory response, cell-based, murine, luminescence (AID 652131); conditions: murine macrophage pro-inflammatory reporter, stronger effect = higher value
[7] = survival rescue of mitochondrial mutant cells in low glucose, primary screen, MELAS cybrids, Rieske KO mouse fibroblasts, CellTiter-Glo (AID 1508586;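 active = mean z-score across replicates of 1.96 or higher in either the MELAS or the Rieske mutant cell line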;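 also: z relative to plate mean and SD of compound and empty wells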)
[8] = MELAS cybrid survival, CellTiter-Glo 48 h, stronger effect = higher value
[9] = Rieske KO mouse fibroblast survival, CellTiter-Glo 72 h

Cellular tumor antigen p53 (Homo sapiens), sequence (P04637 whole entry, looked up): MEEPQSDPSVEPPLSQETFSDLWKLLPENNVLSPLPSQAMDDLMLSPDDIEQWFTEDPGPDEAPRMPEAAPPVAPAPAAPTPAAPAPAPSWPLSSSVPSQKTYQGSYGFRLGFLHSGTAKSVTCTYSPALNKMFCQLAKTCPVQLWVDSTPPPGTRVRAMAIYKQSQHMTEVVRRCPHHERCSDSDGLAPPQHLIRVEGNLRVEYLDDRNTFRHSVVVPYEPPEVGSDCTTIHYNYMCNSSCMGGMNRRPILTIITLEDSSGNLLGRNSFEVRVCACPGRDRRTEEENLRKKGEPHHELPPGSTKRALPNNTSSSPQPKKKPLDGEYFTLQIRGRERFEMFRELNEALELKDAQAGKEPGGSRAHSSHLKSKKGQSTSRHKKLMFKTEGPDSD

| Structure (SMILES) | liver cell % of control [1] [%] | parasite % of control [1] | percent of negative control (+Dex) [2] | z-score [2] | EGFP object count [3] | EGFP/DsRed ratio [3] | fraction signal [4] | z-score [5] | z-score [6] | z-score [7, 8] | z-score [7, 9] |
| --- | --- | --- | --- | --- | --- | --- | --- | --- | --- | --- | --- |
| Cn1cc(C2=C(c3c4n(c5ccccc35)CCC(CN)CC4)C(=O)NC2=O)c2ccccc21 (centres undefined) | 127 | 42.3% (inactive) | 94% (inactive) | -0.165 | 30.5 | 0.0801 (inactive) | -0.003 (inactive) |  |  |  |  |
| COc1ccc(O)c(C(=O)c2ccc(C(=O)NC3CCCNCC3NC(=O)c3ccncc3)cc2)c1F (centres undefined) | 115 | 83.5% (inactive) | 68.5% (active) | -3.04 | 10.5 | 0.105 (inactive) | 0.0035 (inactive) |  |  |  |  |
| Cc1ccc(C)c(C2=C(c3cn(C)c4ccccc34)C(=O)NC2=O)c1 | 166 | 33% (inactive) | 102% (inactive) | -1.65 | 33.5 | 0.361 (inactive) | 0.0035 (inactive) |  |  |  |  |
| Cn1cc(C2=C(c3cn(C)c4ncccc34)C(=O)NC2=O)c2ccccc21 | 95.3 | 38.8% (inactive) | 100% (inactive) | -0.87 | 20 | 0.579 (inactive) | -0.009 (inactive) |  |  |  |  |
| Cn1cc(C2=C(c3cn(CCO)c4ccccc34)C(=O)NC2=O)c2ccccc21 | 89.7 | 54.6% (inactive) | 124% (inactive) | -1.11 | 25 | 0.285 (inactive) | -0.0245 (inactive) |  |  |  |  |
| Cc1c(C2=C(c3cn(C)c4ccccc34)C(=O)NC2=O)c2ccccc2n1C | 103 | 53.6% (inactive) | 102% (inactive) | -0.055 | 9 | 0.392 (inactive) | 0.0015 (inactive) |  |  |  |  |
| O=C1NC(=NCCc2cccc(F)c2)SC1=Cc1ccc2ncccc2c1 | 113 | 54% (inactive) | 85.5% (inactive) | -0.65 | 5.5 | 0.176 (inactive) | -0.018 (inactive) |  |  |  |  |
| C[C@@H](Oc1cc(-n2cnc3ccc(OC4CCN(C)CC4)cc32)sc1C(N)=O)c1ccccc1Cl | 70.4 | 183% (inactive) | 73% (inactive) | -2.66 |  |  | -0.008 (inactive) | -0.3 (inactive) | -1.72 (inactive) | -0.022 (inactive) | -0.0227 |
| COc1cccc(C2=C(c3c(C)n(C)c4ccccc34)C(=O)NC2=O)c1 | 97.6 | 66.1% (inactive) | 91% (inactive) | -0.5 | 6 | 0.121 (inactive) | -0.0005 (inactive) |  |  |  |  |
| Cn1cc(C2=C(c3cn(C)c4ccc(Cl)cc34)C(=O)NC2=O)c2ccccc21 | 77 | 33.5% (inactive) | 114% (inactive) | -1.06 | 156 | 0.929 (active) | -0.0075 (inactive) |  |  |  |  |
| Cn1cc(C2=C(c3cccc(N)c3)C(=O)NC2=O)c2ccccc21 | 102 | 14.9% (inactive) | 124% (active) | -1.23 | 23.5 | 0.303 (inactive) | -0.005 (inactive) |  |  |  |  |
| CCCn1cc(C2=C(c3cn(C)c4ccccc34)C(=O)NC2=O)c2ccccc21 | 101 | 78.5% (inactive) | 102% (inactive) | 0.09 | 17.5 | 0.158 (inactive) | 0.0035 (inactive) |  |  |  |  |
| Nc1c(C(=O)c2cccc(C#CCN3CCCCC3)c2)cnn1-c1ccc(F)cc1 | 91.6 | 50.5% (inactive) | 101% (inactive) | 0.935 | 1.5 | 0.0667 (inactive) | 0.0075 (inactive) |  |  |  |  |
| Cn1cc(C2=C(c3c4n(c5ccccc35)CCN(C(N)=S)C4)C(=O)NC2=O)c2ccccc21 | 94.5 | 22.4% (inactive) | 110% (inactive) | -0.965 | 36.5 | 0.211 (inactive) | -0.007 (inactive) |  |  |  |  |
| Nc1c(C(=O)c2cccc(C#CCO)c2)cnn1-c1ccc(F)cc1 | 100 | 58.9% (inactive) | 108% (inactive) | 1.13 | 1.5 | 0.0236 (inactive) | 0.008 (inactive) |  |  |  |  |
| COc1ccc(F)cc1C(=O)c1cnc(NC2CCN(S(C)(=O)=O)CC2)nc1N | 97.2 | 587% (inactive) | 96.5% (inactive) | -0.18 | 4.5 | 0.0651 (inactive) | -0.009 (inactive) |  |  |  |  |
| Fc1ccc(-c2ncn(C3CCNCC3)c2-c2ccnc(Oc3cccc(C(F)(F)F)c3)n2)cc1 | 97 | 156% (inactive) | 97% (inactive) | 0.355 |  |  | 0.0045 (inactive) | 0.19 (inactive) | -0.64 (inactive) | -0.429 (inactive) | -0.412 |
| CCn1c(=O)c(Oc2ccc(F)cc2F)cc2cnc(NC3CCOCC3)nc21 | 103 | 55.7% (inactive) | 85.5% (inactive) | -0.82 | 3.5 | 0.0988 (inactive) | -0.005 (inactive) |  |  |  |  |
| O=C1NC(=O)C(c2ccccc2)=C1Nc1ccccc1 | 106 | 119% (inactive) | 99.5% (inactive) | 0.395 |  |  | -0.014 (inactive) | 0.425 (inactive) | -0.099 (inactive) | -0.614 (inactive) | -0.425 |
